Inconclusive results are not listed. A number with no mark means an inactive call. Active and inactive are the calls of the source. Calls come from the whole dose curve; as a rule, active = well fitted cell-killing curve with a large enough effect; inconclusive = small, poorly fitted or top-dose-only effect, or effect the other way; inactive = no such curve, though single readings can be large or run the other way. *1 amine or outer side, *2 acyl side, *3 side chain or, on linkers, in order; H or OH if unused. Where a SMILES comes first, the peptide text is derived from it. Bridges are numbered along the chain shown (N, C = ends). Roman numbers before positions name the chains, in order. [ ]: non-standard residue; d: D form. Actinocin(9to1) = Cc1c2oc3c(C)ccc(C(=O)[*:1])c3nc-2c(C(=O)[*:2])c(N)c1=O; NMeV = CN[C@H](C(=O)O)C(C)C; Sar = CNCC(=O)O
tested on: JEG-3; assay: Confirmatory qHTS for gynecologic anti-cancer compounds from libraries of approved drugs and bioactive compounds; conditions: gynecologic cancer cell panel viability, ATPlite luminescence, 48 h; series mostly up to 57.6 µM; activity change, negative = viability loss: at the top concentration; note: nearly all actives have a fitted effect of over 55% in size
Method in brief: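 Cells (1,000/well) plated 16 h, then exposed 48 h at 37 °C to 11 concentrations (1:3) from 57.5 uM to 0.977 nM. Viability by ATPlite luminescence after 15 min; IC50 derived, with HEK 293T used for selectivity index.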
% is set by controls: 0 for no effect and ±100 for the full control effect; potency is the fitted concentration of half-maximal effect.

Row | Compound | Potency | activity change, negative = viability loss
1 | CNC(=O)c1nn(C)c2c1C(C)(C)Cc1cnc(Nc3ccc(N4CCN(C)CC4)cc3)nc1-2 | 6.85 µM (active) | 
2 | CC(C)Oc1ccc2c(=O)c(-c3ccccc3)coc2c1 | 24.3 µM (active) | 
3 | CC(C)C[C@H](NC(=O)[C@H](Cc1ccccc1)NC(=O)c1cnccn1)B(O)O | 0.217 µM (active) | 
4 | CCN(CC)CCOc1ccc(/C(=C(\Cl)c2ccccc2)c2ccccc2)cc1 | 89.1 µM (active) | 
5 | CCOc1cc2ncc(C#N)c(Nc3ccc(F)c(Cl)c3)c2cc1NC(=O)/C=C/CN(C)C | 30.6 µM (active) | 
6 | COC(=O)c1ccc2c(C(=Nc3ccc(N(C)C(=O)CN4CCN(C)CC4)cc3)c3ccccc3)c(O)[nH]c2c1 |  | 10.5%
7 | O=C1N(c2ccccc2)c2ccccc2C1(Cc1ccncc1)Cc1ccncc1 |  | 27.1%
8 | CC[C@@]1(O)C(=O)OCc2c1cc1n(c2=O)Cc2cc3c(CN(C)C)c(O)ccc3nc2-1 | 1.09 µM (active) | 
9 | COc1cc(N2CCC(N(C)C)CC2)ccc1Nc1ncc(Cl)c(Nc2ccccc2P(C)(C)=O)n1 | 15.3 µM (active) | 
10 | CCCCN(CCCC)C(=O)CN1C[C@H](c2ccc3c(c2)OCO3)[C@@H](C(=O)O)[C@@H]1c1ccc(OC)cc1 |  | 3.29%
11 | NC(=O)c1ccc2nc(-c3ccc(Oc4ccc(Cl)cc4)cc3)[nH]c2c1 | 21.7 µM (active) | 
12 | Cc1[nH]c2ccccc2c1CCNCc1ccc(/C=C/C(=O)NO)cc1 | 0.193 µM (active) | 
13 | CS(=O)(=O)c1ccc(C(=O)Nc2ccc(Cl)c(-c3ccccn3)c2)c(Cl)c1 |  | -1.27%
14 | CCN1C[C@H](C)n2c(c(O)c3c(=O)n(Cc4ccc(F)c(Cl)c4)nc(C(=O)NC)c32)C1=O |  | 2.48%
15 | CCN1CCN(Cc2ccc(Nc3ncc(F)c(-c4cc(F)c5nc(C)n(C(C)C)c5c4)n3)nc2)CC1 | 9.68 µM (active) | 
16 | Cc1c(NC(=O)OCC2COCCN2)cn2ncnc(Nc3ccc4c(cnn4Cc4cccc(F)c4)c3)c12 (configuration not stated) | 30.6 µM (active) | 

Row | Compound | Potency | activity change, negative = viability loss
17 | NC(=O)c1cnc(-c2ccc(C3(N)CCC3)cc2)c(-c2ccccc2)c1 | 30.6 µM (active) | 
18 | CCS(=O)(=O)N1CCN(c2ccc(Nc3ncc(C(N)=O)c(NC4CC4)n3)cc2)CC1 | 9.68 µM (active) | 
19 | CN1C2CCC1CC(OC(=O)[C@H](CO)c1ccccc1)C2 (some centres not stated) |  | -20.9%
20 | Cc1cncc2cccc(S(=O)(=O)N3CCCN(C(=O)CN)C[C@@H]3C)c12 |  | -6.44%
21 | CC[C@H](Nc1ncnc2nc[nH]c12)c1nc2cccc(F)c2c(=O)n1-c1ccccc1 |  | -0.887% [at 10.6 µM]
22 | O=c1cc(CN2CCOCC2)occ1OCCCCCSc1ccnc2cc(C(F)(F)F)ccc12 | 8.63 µM (active) | 
23 | Fc1cc(-c2cccc3ncc(-c4cnn(C5CCNCC5)c4)nc23)cc(F)c1CN1CCOCC1 | 30.6 µM (active) | 
24 | CC(=O)O[C@H]1C(=O)[C@@]2(C)[C@H]([C@H](OC(=O)c3ccccc3)[C@]3(O)C[C@H](OC(=O)[C@H](O)[C@@H](NC(=O)c4ccccc4)c4ccccc4)C(C)=C1C3(C)C)[C@]1(OC(C)=O)CO[C@@H]1C[C@@H]2O | 0.0259 µM (active) | 
25 | CCCCc1oc2ccccc2c1C(=O)c1cc(I)c(OCCN(CC)CC)c(I)c1 | 70.8 µM (active) | 
26 | O=c1[nH]c(=O)n([C@H]2C[C@H](O)[C@@H](CO)O2)cc1Br |  | -13.3%
27 | O=c1c2ccccc2nc2n1CCc1c-2[nH]c2ccccc12 |  | -3.72%
28 | CCCc1nn(C)c2c(=O)[nH]c(-c3cc(S(=O)(=O)N4CCN(C)CC4)ccc3OCC)nc12 |  | 16.3%
29 | Cc1cnc(Nc2ccc(CN3CCOCC3)cc2)nc1Nc1cccc(S(=O)(=O)NC(C)(C)C)c1 | 9.68 µM (active) | 
30 | Cc1c2oc3c(C)ccc(C(=O)N[C@@H]4C(=O)N[C@H](C(C)C)C(=O)N5CCC[C@H]5C(=O)N(C)CC(=O)N(C)[C@@H](C(C)C)C(=O)O[C@@H]4C)c3nc-2c(C(=O)N[C@@H]2C(=O)N[C@H](C(C)C)C(=O)N3CCC[C@H]3C(=O)N(C)CC(=O)N(C)[C@@H](C(C)C)C(=O)O[C@@H]2C)c(N)c1=O (I: T[dV]P[Sar][NMeV] / II: T[dV]P[Sar][NMeV]; ester I:1-I:C, II:1-II:C; linker I:N-II:N via Actinocin(9to1)) | 1.09 µM (active) | 
31 | Cn1cc(-c2[nH]c3cc(NC(=O)[C@H](N)C4CCCCC4)cc4c3c2C=NNC4=O)cn1 | 7.69 µM (active) | 
32 | CC(Oc1ccc2[nH]nc(/C=C/c3cnn(CCO)c3)c2c1)c1c(Cl)cncc1Cl (configuration not stated) | 6.85 µM (active) | 
